# Test results as given in the supplement of paper PMC7530171.
# Counter-ions that a name gives are not always drawn. ± gives the standard deviation.
# System: THP-1
# Assay: THP-1 cell loss relative to DMSO control; higher = more host cell loss (toxicity); extreme values may be limits of the assay
# Details: 10 µM; 4 days; infection: M. tuberculosis H37Rv
# Description: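 OICR kinase inhibitor library screened in duplicate at 10 uM against M. tuberculosis-infected THP-1 macrophages, 4 days at 37 C. THP-1 cell loss (cytotoxicity or loss of adherence) was quantified from Hoechst-stained nuclei counts by high-content imaging and normalised to the 1% DMSO control; 100 = complete loss of host cells.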
row,SMILES,THP-1 cell loss
1,c1ccc(-c2n[nH]c3c2oc2ccccc23)cc1,9.81 ± 5.6%
2,O=C(O)c1ccc2c3c1cccc3c(=O)n1c3ccccc3nc21 [STO-609 acetic acid],35.7 ± 5.5%
3,O=C(O)c1ccc2c(c1)nc(Nc1cccc(Cl)c1)c1ccncc12,66.8 ± 1.6%
4,CN1CCC(Nc2ncc3ncnc(Nc4ccc(F)c(Cl)c4)c3n2)CC1 [BIBX 1382 dihydrochloride],17.8 ± 14%
5,CCN(CC)CCCCNc1ncc2cc(-c3cc(OC)cc(OC)c3)c(NC(=O)NC(C)(C)C)nc2n1,8.25 ± 12%
6,O=c1cc(N2CCOCC2)oc2c1ccc1ccccc12,24.4 ± 6.4%
7,CCOc1cc(N2CCC(O)CC2)ccc1Nc1ncc2c(n1)N(C)c1ccccc1C(=O)N2C,100%
8,C=CCn1c(=O)c2cnc(Nc3ccc(N4CCN(C)CC4)cc3)nc2n1-c1cccc(C(C)(C)O)n1,37 ± 4.8%
9,O=C(NOCC1CC1)c1cc(Br)c(F)c(F)c1Nc1ccc(I)cc1Cl,55.1 ± 9.2%
10,O=S(=O)(c1cccc2cnccc12)N1CCCNCC1 [Fasudil HCl],0.204 ± 0.29%
11,Nc1nccc(-c2ccc3noc(-c4ccc(Cl)cc4)c3c2)n1 [PIM 1 Inhibitor 2],9.99 ± 7.3%
12,COc1cc2c(Oc3ccc4[nH]c(C)cc4c3F)ncnc2cc1OCCCN1CCCC1 [Cediranib],91.7 ± 12%
13,CC(C)N(CCC(=O)c1ccc2ccccc2c1)Cc1ccccc1,3.99 ± 5.6%
14,C[C@@]1(C(=O)Nc2ccc(F)nc2)CCCN1c1nc(Nc2cc(C3CC3)n[nH]2)c2cccn2n1,43.7 ± 27%
15,O=C1NC(=O)/C(=C/c2ccc3c(c2)OC(F)(F)O3)S1,7.44 ± 3.3%
16,NS(=O)(=O)c1nn2cc(-c3ccccc3)nc2s1,5.48 ± 7.7%
17,CC(=O)c1ccc(N2CCOCC2)cc1O,16.46 ± 0.081%
18,O=c1[nH]nc(Sc2ncc([N+](=O)[O-])s2)n1-c1ccc2c(c1)OCCO2,31.1 ± 44%
19,Cc1cc(Nc2nc(N[C@@H](C)c3ncc(F)cn3)ncc2Cl)[nH]n1,4.08 ± 4.6%
20,OCCn1cc(-c2ccc3c(c2)CC/C3=N\O)c(-c2ccncc2)n1,9.27 ± 7.9%

row,SMILES,THP-1 cell loss
1,Nc1cc(C(F)(F)F)c(-c2cc(N3CCOCC3)nc(N3CCOCC3)n2)cn1,73.3 ± 38%
2,O=C1NC(=O)/C(=C/c2ccc(-c3ccc(F)cc3O)o2)S1,39.7 ± 23%
3,CC(C)(C)c1cc(NC(=O)Nc2ccc(-c3cn4c(n3)sc3cc(OCCN5CCOCC5)ccc34)cc2)no1,82.1 ± 1.3%
4,CN1CCN(c2ccc3nc(-c4c(N)c5c(F)cccc5[nH]c4=O)[nH]c3c2)CC1 [Dovitinib],100%
5,CNC(=O)c1ccccc1Sc1ccc2c(/C=C/c3ccccn3)n[nH]c2c1 [Axitinib],14.9 ± 11%
6,Cc1ccc(NC(=O)c2ccc(CN3CCN(C)CC3)cc2)cc1Nc1nccc(-c2cccnc2)n1 [Imatinib Mesylate],9.14 ± 13%
7,CN(c1ncccc1CNc1nc(Nc2ccc3c(c2)CC(=O)N3)ncc1C(F)(F)F)S(C)(=O)=O,100%
8,Cc1ccccc1C(=O)c1ccc(Nc2ccc(Br)cc2N)cc1Cl,16.5 ± 23%
9,O=C(O)c1ccc(-c2c[nH]c3ncc(-c4ccccc4)cc23)cc1C1CCCC1,9.42 ± 6.5%
10,Cn1c2ccccc2c2c3c(c4c5ccccc5n(CCC#N)c4c21)CNC3=O,32.2 ± 18%
11,COc1cc(Nc2ncc(F)c(Nc3ccc4c(n3)NC(=O)C(C)(C)O4)n2)cc(OC)c1OC,63.4 ± 52%
12,COc1cccc(-c2cc(=O)c3ccccc3o2)c1N,26.7 ± 35%
13,NC(=O)c1ccc(N(C(N)=O)c2c(F)cccc2F)nc1-c1ccc(F)cc1F,10.1 ± 4.9%
14,NC(=O)c1ccc(-c2nc(-c3ccccn3)c(-c3ccc4c(c3)OCO4)[nH]2)cc1,0.126 ± 0.18%
15,Nc1cccc(-c2cc3c(Oc4cccc(O)c4)ncnc3[nH]2)c1,25.7 ± 7.3%
16,COc1cc2nccc(Oc3ccc(NC(=O)C4(C(=O)Nc5ccc(F)cc5)CC4)cc3)c2cc1OC,83.9 ± 4.8%
17,Cn1cc(/C=C2\C(=O)Nc3cccnc32)c2ccccc21,41.8 ± 0.73%
18,Oc1ccc(Nc2nc(-c3ccc(Cl)cc3)cs2)cc1,100%
19,COc1nccc(-c2c(-c3ccc(F)cc3)ncn2C2CCNCC2)n1,4.97 ± 0.45%
20,CC(=O)Nc1ccc([C@H](C)C(=O)Nc2ncc(C(C)C)s2)cc1,100%
